# Source: the supplement of paper PMC11732987, “Enantioselective OTUD7B fragment discovery through chemoproteomics screening and high-throughput optimisation” (Communications Chemistry, 2025)
# Values without a mark were called inactive.
# Experiments:
# Test in all cases: log2 ratio of Biotin-Ahx-Ub-VS probe labelling (fragment/DMSO); higher = less target engagement (more negative = stronger competition), active = hit call of the paper (q ≤ 0.05, log2 ratio ≤ -1)
# Details in all cases: compound concentration: 200 uM; treatment time: 3 h
# [1] = molecular target: T1, USP19 (UniProt O94966)
# T1 sequence (whole entry): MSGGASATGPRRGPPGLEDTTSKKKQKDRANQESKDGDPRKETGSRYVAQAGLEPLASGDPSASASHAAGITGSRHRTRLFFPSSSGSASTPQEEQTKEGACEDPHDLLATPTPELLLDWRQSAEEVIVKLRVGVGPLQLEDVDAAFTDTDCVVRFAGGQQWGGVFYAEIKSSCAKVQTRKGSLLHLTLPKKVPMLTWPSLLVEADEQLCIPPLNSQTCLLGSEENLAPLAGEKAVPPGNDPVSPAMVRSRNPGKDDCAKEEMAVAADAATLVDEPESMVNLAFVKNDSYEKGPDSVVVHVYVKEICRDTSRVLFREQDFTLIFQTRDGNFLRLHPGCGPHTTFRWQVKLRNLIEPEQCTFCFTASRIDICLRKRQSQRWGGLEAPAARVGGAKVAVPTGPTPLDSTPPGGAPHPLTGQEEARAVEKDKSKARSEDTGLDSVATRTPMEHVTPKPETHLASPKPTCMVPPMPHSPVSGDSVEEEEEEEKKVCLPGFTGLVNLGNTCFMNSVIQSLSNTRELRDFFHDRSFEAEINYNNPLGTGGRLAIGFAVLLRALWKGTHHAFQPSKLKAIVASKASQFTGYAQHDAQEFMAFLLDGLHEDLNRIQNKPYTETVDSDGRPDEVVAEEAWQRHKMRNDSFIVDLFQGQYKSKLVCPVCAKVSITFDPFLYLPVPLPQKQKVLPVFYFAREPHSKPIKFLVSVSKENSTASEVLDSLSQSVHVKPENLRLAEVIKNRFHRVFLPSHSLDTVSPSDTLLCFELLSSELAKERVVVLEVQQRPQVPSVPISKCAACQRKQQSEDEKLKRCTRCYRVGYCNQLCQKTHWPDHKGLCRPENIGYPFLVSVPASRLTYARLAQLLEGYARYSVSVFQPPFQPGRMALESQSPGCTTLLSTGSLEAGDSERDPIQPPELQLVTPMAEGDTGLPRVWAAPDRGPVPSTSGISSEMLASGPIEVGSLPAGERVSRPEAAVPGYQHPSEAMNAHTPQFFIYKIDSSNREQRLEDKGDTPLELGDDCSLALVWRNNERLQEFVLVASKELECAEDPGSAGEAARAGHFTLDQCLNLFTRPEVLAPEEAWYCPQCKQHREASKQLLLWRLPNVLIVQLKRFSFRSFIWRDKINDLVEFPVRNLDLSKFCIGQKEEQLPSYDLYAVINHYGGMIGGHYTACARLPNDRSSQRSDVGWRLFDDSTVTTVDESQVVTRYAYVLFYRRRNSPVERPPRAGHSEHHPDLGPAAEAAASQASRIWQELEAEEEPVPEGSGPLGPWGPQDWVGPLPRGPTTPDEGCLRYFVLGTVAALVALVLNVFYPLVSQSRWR
# In short: (§1)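 Labelled DUBs were enriched with NeutrAvidin, digested with LysC and trypsin, and run by diaPASEF LC-MS/MS. The labelling used Biotin-Ahx-Ub-VS at 0.5 µM final for 1 h on HEK293T lysate (495 µg per sample) previously treated in triplicate with fragment at 200 µM or vehicle for 3 h. Values are average log2 fragment/vehicle ratios by unpaired t-test on global-median-normalised Spectronaut quantities of proteins with ≥2 unique peptides.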
# [2] = molecular target: T2, USP22 (UniProt Q9UPT9)
# T2 sequence (whole entry): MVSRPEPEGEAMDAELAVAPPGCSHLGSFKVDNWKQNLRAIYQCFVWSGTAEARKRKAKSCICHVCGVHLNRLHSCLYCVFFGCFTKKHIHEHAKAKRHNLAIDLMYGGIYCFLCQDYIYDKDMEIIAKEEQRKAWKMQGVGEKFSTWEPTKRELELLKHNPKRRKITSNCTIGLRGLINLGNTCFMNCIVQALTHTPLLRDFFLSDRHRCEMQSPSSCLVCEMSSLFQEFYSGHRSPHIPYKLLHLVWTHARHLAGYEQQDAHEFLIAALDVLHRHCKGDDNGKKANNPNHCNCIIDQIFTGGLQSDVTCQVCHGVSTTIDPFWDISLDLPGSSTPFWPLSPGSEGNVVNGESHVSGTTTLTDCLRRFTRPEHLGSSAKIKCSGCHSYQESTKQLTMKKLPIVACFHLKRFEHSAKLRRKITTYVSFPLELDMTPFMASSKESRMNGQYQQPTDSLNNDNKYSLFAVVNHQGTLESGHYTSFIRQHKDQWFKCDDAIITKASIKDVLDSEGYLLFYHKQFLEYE
# In short: as §1
# [3] = molecular target: USP24 (UniProt Q9UPU5)
# In short: as §1
# [4] = molecular target: T3, USP25 (UniProt Q9UHP3)
# T3 sequence (whole entry): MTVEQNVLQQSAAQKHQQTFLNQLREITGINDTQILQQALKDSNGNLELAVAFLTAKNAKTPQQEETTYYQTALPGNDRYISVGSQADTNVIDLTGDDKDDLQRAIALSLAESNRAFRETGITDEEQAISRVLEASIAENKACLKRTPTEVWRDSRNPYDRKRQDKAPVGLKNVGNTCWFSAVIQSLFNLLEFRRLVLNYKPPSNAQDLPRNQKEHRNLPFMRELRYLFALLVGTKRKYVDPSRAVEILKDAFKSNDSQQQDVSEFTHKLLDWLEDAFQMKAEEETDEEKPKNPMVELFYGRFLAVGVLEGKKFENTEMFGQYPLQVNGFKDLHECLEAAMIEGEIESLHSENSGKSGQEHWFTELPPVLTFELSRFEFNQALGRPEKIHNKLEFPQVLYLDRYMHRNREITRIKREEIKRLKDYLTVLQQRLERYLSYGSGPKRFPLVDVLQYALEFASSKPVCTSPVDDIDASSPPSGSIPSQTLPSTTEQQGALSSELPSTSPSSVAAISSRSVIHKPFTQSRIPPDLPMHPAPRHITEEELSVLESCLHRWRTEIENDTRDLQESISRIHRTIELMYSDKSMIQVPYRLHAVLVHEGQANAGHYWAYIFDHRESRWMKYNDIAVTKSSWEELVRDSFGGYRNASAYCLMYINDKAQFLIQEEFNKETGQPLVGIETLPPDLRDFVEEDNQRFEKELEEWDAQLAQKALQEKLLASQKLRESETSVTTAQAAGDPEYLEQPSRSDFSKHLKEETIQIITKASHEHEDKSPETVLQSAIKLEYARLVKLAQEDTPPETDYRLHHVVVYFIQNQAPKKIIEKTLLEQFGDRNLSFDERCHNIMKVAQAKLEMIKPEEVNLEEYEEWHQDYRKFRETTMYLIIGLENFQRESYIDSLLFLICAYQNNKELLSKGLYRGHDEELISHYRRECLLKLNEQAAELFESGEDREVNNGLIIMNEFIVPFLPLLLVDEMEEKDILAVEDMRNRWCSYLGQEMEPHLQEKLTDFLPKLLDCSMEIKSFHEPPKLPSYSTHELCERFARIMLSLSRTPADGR
# In short: as §1
# [5] = molecular target: T4, USP28 (UniProt Q96RU2)
# T4 sequence (whole entry): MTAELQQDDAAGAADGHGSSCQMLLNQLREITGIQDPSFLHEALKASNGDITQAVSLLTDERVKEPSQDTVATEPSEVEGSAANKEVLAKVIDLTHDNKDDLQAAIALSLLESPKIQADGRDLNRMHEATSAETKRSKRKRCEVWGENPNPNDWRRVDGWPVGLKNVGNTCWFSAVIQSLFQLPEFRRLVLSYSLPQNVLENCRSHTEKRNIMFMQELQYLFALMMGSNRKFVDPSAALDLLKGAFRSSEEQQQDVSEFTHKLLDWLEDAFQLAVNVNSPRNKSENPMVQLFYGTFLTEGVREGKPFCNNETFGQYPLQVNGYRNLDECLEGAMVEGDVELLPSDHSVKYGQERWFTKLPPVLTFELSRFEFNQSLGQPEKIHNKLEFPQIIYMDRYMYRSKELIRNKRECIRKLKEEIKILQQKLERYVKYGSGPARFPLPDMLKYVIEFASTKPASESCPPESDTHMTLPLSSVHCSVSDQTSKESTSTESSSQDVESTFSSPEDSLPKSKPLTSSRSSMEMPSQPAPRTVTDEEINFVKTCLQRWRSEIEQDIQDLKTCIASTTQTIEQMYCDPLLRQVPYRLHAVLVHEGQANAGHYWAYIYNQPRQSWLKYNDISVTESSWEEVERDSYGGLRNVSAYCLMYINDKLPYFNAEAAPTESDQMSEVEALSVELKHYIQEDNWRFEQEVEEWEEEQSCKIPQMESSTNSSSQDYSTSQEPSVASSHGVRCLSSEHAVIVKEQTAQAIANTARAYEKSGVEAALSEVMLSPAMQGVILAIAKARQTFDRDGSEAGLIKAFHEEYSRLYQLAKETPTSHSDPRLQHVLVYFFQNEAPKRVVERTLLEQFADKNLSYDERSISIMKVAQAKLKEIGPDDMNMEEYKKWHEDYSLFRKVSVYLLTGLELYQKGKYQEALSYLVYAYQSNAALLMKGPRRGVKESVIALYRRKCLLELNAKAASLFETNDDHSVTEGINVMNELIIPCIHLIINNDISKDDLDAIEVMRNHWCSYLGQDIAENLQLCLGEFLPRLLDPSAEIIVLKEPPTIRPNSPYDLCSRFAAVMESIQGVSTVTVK
# In short: as §1
# Chain of USP24 (Q9UPU5 whole entry): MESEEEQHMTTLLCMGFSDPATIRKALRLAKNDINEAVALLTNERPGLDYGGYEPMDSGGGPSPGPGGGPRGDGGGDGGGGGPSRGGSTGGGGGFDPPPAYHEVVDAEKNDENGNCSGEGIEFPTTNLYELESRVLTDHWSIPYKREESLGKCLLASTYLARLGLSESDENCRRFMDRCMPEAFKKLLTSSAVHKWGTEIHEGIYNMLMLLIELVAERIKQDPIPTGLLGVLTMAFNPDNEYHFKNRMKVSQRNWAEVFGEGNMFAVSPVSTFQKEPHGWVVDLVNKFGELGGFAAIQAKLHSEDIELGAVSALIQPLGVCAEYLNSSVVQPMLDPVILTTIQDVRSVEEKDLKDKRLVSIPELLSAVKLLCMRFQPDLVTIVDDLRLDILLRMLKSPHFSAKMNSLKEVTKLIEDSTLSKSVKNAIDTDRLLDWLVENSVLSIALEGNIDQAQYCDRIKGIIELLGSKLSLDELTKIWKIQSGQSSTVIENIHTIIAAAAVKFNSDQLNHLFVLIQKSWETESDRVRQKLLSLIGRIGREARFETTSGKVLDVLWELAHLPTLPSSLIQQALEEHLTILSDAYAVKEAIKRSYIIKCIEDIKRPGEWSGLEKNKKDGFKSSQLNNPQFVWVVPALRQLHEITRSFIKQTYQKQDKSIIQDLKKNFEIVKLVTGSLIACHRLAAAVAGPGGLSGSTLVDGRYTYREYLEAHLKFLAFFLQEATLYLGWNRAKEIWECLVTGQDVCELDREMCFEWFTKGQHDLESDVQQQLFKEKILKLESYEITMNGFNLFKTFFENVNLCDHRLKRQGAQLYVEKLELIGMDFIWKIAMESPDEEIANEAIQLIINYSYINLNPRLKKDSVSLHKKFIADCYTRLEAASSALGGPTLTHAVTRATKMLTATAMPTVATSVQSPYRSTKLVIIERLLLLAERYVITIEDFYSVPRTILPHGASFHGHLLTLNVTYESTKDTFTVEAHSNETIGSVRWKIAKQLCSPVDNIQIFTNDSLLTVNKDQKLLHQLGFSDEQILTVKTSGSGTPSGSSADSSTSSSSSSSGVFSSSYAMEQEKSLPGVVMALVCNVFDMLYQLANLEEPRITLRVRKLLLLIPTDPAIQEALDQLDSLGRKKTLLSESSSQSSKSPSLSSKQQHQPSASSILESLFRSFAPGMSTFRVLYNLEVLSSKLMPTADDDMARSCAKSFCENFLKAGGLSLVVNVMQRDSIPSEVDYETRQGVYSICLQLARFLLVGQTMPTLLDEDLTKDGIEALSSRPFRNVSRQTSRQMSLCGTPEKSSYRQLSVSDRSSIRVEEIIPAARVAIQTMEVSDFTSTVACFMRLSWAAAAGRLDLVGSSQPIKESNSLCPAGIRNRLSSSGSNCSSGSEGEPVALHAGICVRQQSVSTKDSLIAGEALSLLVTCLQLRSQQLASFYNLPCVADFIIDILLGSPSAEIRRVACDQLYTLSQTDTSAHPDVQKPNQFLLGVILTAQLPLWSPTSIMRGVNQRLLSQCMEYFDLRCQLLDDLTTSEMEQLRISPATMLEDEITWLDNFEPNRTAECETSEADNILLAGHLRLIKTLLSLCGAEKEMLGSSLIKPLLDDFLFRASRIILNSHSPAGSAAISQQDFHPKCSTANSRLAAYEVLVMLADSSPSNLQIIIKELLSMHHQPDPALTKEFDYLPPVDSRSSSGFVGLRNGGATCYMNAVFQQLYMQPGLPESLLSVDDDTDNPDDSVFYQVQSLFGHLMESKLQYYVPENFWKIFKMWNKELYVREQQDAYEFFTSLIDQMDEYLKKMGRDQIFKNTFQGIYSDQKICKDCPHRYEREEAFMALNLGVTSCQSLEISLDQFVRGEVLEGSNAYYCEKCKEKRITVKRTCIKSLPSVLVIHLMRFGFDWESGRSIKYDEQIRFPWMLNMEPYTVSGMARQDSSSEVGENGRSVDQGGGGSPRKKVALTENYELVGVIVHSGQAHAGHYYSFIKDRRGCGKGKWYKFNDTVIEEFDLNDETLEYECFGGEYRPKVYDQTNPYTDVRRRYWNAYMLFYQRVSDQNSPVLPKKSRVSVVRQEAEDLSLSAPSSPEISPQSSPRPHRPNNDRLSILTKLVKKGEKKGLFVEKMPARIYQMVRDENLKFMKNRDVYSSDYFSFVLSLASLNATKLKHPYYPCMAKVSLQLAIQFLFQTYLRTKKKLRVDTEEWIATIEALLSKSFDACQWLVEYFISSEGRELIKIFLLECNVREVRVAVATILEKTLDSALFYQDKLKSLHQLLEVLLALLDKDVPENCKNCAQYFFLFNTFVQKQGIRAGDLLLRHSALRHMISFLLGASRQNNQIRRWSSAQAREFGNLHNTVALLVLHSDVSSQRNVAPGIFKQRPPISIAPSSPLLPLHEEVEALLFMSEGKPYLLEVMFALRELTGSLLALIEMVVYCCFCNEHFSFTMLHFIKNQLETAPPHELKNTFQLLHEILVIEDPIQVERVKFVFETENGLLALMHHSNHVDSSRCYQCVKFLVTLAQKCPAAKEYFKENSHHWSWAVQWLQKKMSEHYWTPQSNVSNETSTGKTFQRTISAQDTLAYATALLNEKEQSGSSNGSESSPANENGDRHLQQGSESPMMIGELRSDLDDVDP
compound,measurement,setting,value
O=C(CCl)NC1CCOc2ccccc21 (stereo not given),log2 ratio of Biotin-Ahx-Ub-VS probe labelling,[1],-0.918
same,log2 ratio of Biotin-Ahx-Ub-VS probe labelling,[2],-0.51
same,log2 ratio of Biotin-Ahx-Ub-VS probe labelling,[3],-1.01 (active)
same,log2 ratio of Biotin-Ahx-Ub-VS probe labelling,[4],-1.23 (active)
same,log2 ratio of Biotin-Ahx-Ub-VS probe labelling,[5],-1.6 (active)
